Source: the supplement of paper PMC6555819

How the values were obtained:
Assay in all cases: PBM binding z-score (relative to random genomic background probes); higher = stronger binding; sequences stand for … in GC…GCGATTGACAGCGTAGAATGAAGG
[1] = tested on: PPARg:RXRa DBDmut IVT, anti-RXR (DBD mutation: RXRa K156A/R161A, NR concentration 270 nM, RXRa partner concentration 90 nM)
Outline: (§1)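 For binding z-scores, the reference was random background probes on custom Agilent 4×180K protein-binding microarrays. These arrays were incubated 1 h with ligand-free nuclear receptor dimers in PBS pH 7.4, 2% milk, 0.02% Triton X-100, 1 mM DTT, 0.2 mg/mL BSA and 0.4 mg/ml salmon testes DNA. Fluorescence was scanned after antibody detection of each partner (one per run) and regression-normalized.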

[2] = tested on: PPARg:RXRa IVT, anti-PPARg (NR concentration 270 nM, RXRa partner concentration 90 nM)
Outline: as §1

[3] = tested on: PPARg DBDmut:RXRa IVT, anti-PPARg (DBD mutation: PPARg1 K132A/R137A, NR concentration 270 nM, RXRa partner concentration 90 nM)
Outline: as §1

[4] = tested on: PPARg DBDmut IVT, anti-PPARg (DBD mutation: PPARg1 K132A/R137A, NR concentration 270 nM)
Outline: as §1

[5] = tested on: PPARg homodimer (NR concentration 180 nM)
Outline: as §1

[6] = tested on: PXR:RXRa (NR concentration 270 nM, RXRa partner concentration 90 nM)
Outline: as §1

[7] = tested on: PXR homodimer (NR concentration 270 nM)
Outline: as §1

[8] = tested on: RARa:RXR (NR concentration 270 nM, RXRa partner concentration 90 nM)
Outline: as §1

[9] = tested on: RARa homodimer (NR concentration 270 nM)
Outline: as §1

[10] = tested on: RARb:RXRa (NR concentration 270 nM, RXRa partner concentration 90 nM)
Outline: as §1

Sequence | PBM binding z-score [1] | PBM binding z-score [2] | PBM binding z-score [3] | PBM binding z-score [4] | PBM binding z-score [5] | PBM binding z-score [6] | PBM binding z-score [7] | PBM binding z-score [8] | PBM binding z-score [9] | PBM binding z-score [10]
CTACCAAGGTGAACAAGGTCGTTCATTACTATTC | 4.04 | 2.99 | 0.407 | 0.669 | 1.03 | 3.55 | 3.05 | 2.7 | 0.251 | 2.38
AGAATGAGGTTATACGTAGATCAGGGAAGAAAGT | 4.01 | 1.92 | 0.956 | 1.16 | 0.9 | 1.2 | 0.682 | 1.82 | 0.738 | 1.54
ATATGTAGGTTATCGGCTCATTCAGTTTGCGCAT | 6.92 | 6.58 | 2.28 | 1.66 | 1.39 | 0.282 | 0.405 | 0.31 | 1.01 | 0.662
CGAACTGGGTCATCCAGGACAGTGAATACATTGA | 7.33 | 8.01 | 5.1 | 4.27 | 2.15 | 2.01 | 0.0976 | 3.11 | 0.785 | 3.21
CAAACTAGGTCACGAAAGGTCGAAGTCGAATGAC | 8.79 | 9.21 | 6.19 | 3.15 | 3.9 | 5.95 | 1 | 5.45 | 1.66 | 4.86
GCTCGTAGGACAAGGTCAGAGCTTTGTCCGTAGA | 0.0127 | 1.08 | -1.37 | -1.3 | 0.722 | 1.63 | -0.493 | 2.13 | -1.71 | 3.16
CAAACTAGGTCAAGCTCAAAGTCGGTTTGTGCCA | 8.39 | 8.97 | 4.04 | 1.47 | 1.52 | 1.38 | -0.401 | 2.52 | 0.322 | 4.33
TCTAGTTGGTCACGGAGGTCACACTCGACGGGTA | 2.74 | 4.57 | 1.32 | 0.684 | 2.95 | 4.31 | 1.37 | 4.2 | 1.39 | 3.91
CCTATTAGTGGACCATAAGGGCAACCGAAGCTCG | 1.43 | 0.991 | 0.0446 | -0.555 | 0.856 | 0.215 | 0.612 | 0.424 | 0.803 | 1.22
CCTAGTTGGTCAGCAGGTCACACACCGGATATGA | 1.7 | 2.95 | -0.32 | 0.126 | 2.23 | 2.42 | 0.562 | 3.23 | 1.34 | 2.75
ACTATTAGTTGAGACGAGGGTAACCGATAGGTTG | 0.111 | 0.339 | 0.757 | 0.539 | 0.211 | 0.245 | 0.43 | 0.64 | 0.125 | 0.342
TCATATAGGTAAAACGTGAAAGTCGGTGTGGTAA | 6.04 | 2.88 | 0.79 | 1.01 | 1.25 | 0.221 | 0.241 | 0.571 | 1.24 | 0.406
CCTACTGTGCCACGAAAGGTCATTGATTCAGTGA | 5.18 | 4.39 | 0.906 | 0.678 | 3.62 | 5.32 | 1.94 | 5.05 | 1.63 | 3.96
TCATATAGGGAAAGGTGAAAGTCGAACGATATGA | 2.4 | 2.31 | 0.712 | 0.709 | 0.702 | 0.972 | 0.00313 | 1.74 | 0.496 | 1.78
TTAGCAAGGTGAAGGTCGTTGATCCCTCTGTAGA | 0.732 | 2.79 | -0.57 | -0.963 | 0.358 | 1.19 | -0.023 | 1.51 | -0.525 | 2.03
CCAGATAGGTGAAAGGTAACTCAGTCTGGTACGC | 5.2 | 4.32 | 0.289 | -0.0951 | 1.74 | 1.02 | 0.111 | 2.13 | 0.659 | 1.31
